Test results taken from the supplement of paper PMC7411054.

Experiments:
Conditions in all cases: treatment time: 24 h
A549-ACTB-RAB5A [1] = experiment: lowest phenotypically active concentration; higher = less potent
Procedure, shortened: (§1)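 The reporter lines, fifteen in total and built by gene editing in A549, HepG2 and WPMY1 cells, used BFP for segmentation alongside GFP and RFP/FusionRed markers. Each was treated at 0.3, 1, 3 or 9 µM for 24 h in four wells and then imaged live, with live-cell features normalised to solvent control wells. Deviation meant ≥3 of 4 wells beyond the 95th percentile of control Euclidean distances; reproducibility meant a median replicate Pearson correlation above the 95th percentile of non-replicates. Only conditions meeting both were scored as phenotypically active.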

HepG2-ACTB-RAB5A [2] = experiment: as above
Procedure, shortened: as §1

WPMY1-ACTB-RAB5A [3] = experiment: as above
Procedure, shortened: as §1

WPMY1-GM130-SQSTM1 [4] = experiment: as above
Procedure, shortened: as §1

A549-ACTB-RAB5A [5] = experiment: phenotypically active (imaging signature differs from DMSO and reproducible) at any of 0.3-9 uM (binary (1 = active, 0 = inactive)); higher = active
Procedure, shortened: as §1

A549-CANX-COX4 = experiment: as above
Procedure, shortened: as §1

A549-GM130-SQSTM1 [6] = experiment: as above
Procedure, shortened: as §1

A549-TP53BP1-CLTA = experiment: as above
Procedure, shortened: as §1

A549-TUBA1B-RELA = experiment: as above
Procedure, shortened: as §1

HepG2-ACTB-RAB5A [7] = experiment: as above
Procedure, shortened: as §1

HepG2-CANX-COX4 = experiment: as above
Procedure, shortened: as §1

HepG2-GM130-SQSTM1 = experiment: as above
Procedure, shortened: as §1

HepG2-TP53BP1-CLTA = experiment: as above
Procedure, shortened: as §1

HepG2-TUBA1B-RELA = experiment: as above
Procedure, shortened: as §1

WPMY1-ACTB-RAB5A [8] = experiment: as above
Procedure, shortened: as §1

WPMY1-CANX-COX4 = experiment: as above
Procedure, shortened: as §1

WPMY1-GM130-SQSTM1 [9] = experiment: as above
Procedure, shortened: as §1

WPMY1-TP53BP1-CLTA = experiment: as above
Procedure, shortened: as §1

WPMY1-TUBA1B-RELA = experiment: as above
Procedure, shortened: as §1

A549-GM130-SQSTM1 [10] = experiment: lowest phenotypically active concentration; higher = less potent
Procedure, shortened: as §1

| Compound | lowest phenotypically active concentration (A549-ACTB-RAB5A [1]) [µM] | lowest phenotypically active concentration (HepG2-ACTB-RAB5A [2]) [µM] | lowest phenotypically active concentration (WPMY1-ACTB-RAB5A [3]) [µM] | lowest phenotypically active concentration (WPMY1-GM130-SQSTM1 [4]) [µM] | phenotypically active (A549-ACTB-RAB5A [5]) | phenotypically active (A549-CANX-COX4) | phenotypically active (A549-GM130-SQSTM1 [6]) | phenotypically active (A549-TP53BP1-CLTA) | phenotypically active (A549-TUBA1B-RELA) | phenotypically active (HepG2-ACTB-RAB5A [7]) | phenotypically active (HepG2-CANX-COX4) | phenotypically active (HepG2-GM130-SQSTM1) | phenotypically active (HepG2-TP53BP1-CLTA) | phenotypically active (HepG2-TUBA1B-RELA) | phenotypically active (WPMY1-ACTB-RAB5A [8]) | phenotypically active (WPMY1-CANX-COX4) | phenotypically active (WPMY1-GM130-SQSTM1 [9]) | phenotypically active (WPMY1-TP53BP1-CLTA) | phenotypically active (WPMY1-TUBA1B-RELA) | lowest phenotypically active concentration (A549-GM130-SQSTM1 [10]) [µM] |
| --- | --- | --- | --- | --- | --- | --- | --- | --- | --- | --- | --- | --- | --- | --- | --- | --- | --- | --- | --- | --- |
| Cc1ccc(NC(=O)c2cccc(C(C)(C)C#N)c2)cc1Nc1ccc2ncn(C)c(=O)c2c1 | 1 | ≤ 0.3 | 3 | 3 | 1 (active) | 0 (inactive) | 0 (inactive) | 1 (active) | 1 (active) | 1 (active) | 1 (active) | 1 (active) | 1 (active) | 1 (active) | 1 (active) | 1 (active) | 1 (active) | 1 (active) | 0 (inactive) | – |
| CC(C)c1nc(CN(C)C(=O)N[C@H](C(=O)N[C@@H](Cc2ccccc2)C[C@H](O)[C@H](Cc2ccccc2)NC(=O)OCc2cncs2)C(C)C)cs1 [ritonavir] | 9 | – | – | – | 1 (active) | 0 (inactive) | 1 (active) | 0 (inactive) | 0 (inactive) | 0 (inactive) | 0 (inactive) | 1 (active) | 0 (inactive) | 0 (inactive) | 0 (inactive) | 0 (inactive) | 0 (inactive) | 0 (inactive) | 0 (inactive) | 9 |
| O=C(CCCCCCC(=O)Nc1ccc([C@H]2O[C@@H](CSc3nc(-c4ccccc4)c(-c4ccccc4)o3)C[C@@H](c3ccc(CO)cc3)O2)cc1)NO [Tubacin] | 9 | – | 9 | 3 | 1 (active) | 0 (inactive) | 1 (active) | 0 (inactive) | 0 (inactive) | 0 (inactive) | 0 (inactive) | 0 (inactive) | 0 (inactive) | 0 (inactive) | 1 (active) | 1 (active) | 1 (active) | 1 (active) | 1 (active) | 9 |
| Cn1cc(-c2cnc3ccc4ccc(CS(=O)(=O)NCc5ccccn5)cc4c(=O)c3c2)cn1 | 9 | – | – | – | 1 (active) | 0 (inactive) | 0 (inactive) | 0 (inactive) | 1 (active) | 0 (inactive) | 0 (inactive) | 0 (inactive) | 0 (inactive) | 0 (inactive) | 0 (inactive) | 1 (active) | 0 (inactive) | 0 (inactive) | 0 (inactive) | – |
| O=C1c2c(O)cccc2Cc2cccc(O)c21 [anthralin] | 9 | – | 9 | 9 | 1 (active) | 0 (inactive) | 1 (active) | 0 (inactive) | 0 (inactive) | 0 (inactive) | 0 (inactive) | 0 (inactive) | 0 (inactive) | 0 (inactive) | 1 (active) | 0 (inactive) | 1 (active) | 0 (inactive) | 1 (active) | 9 |
| CC(C)(C)n1nc(-c2ccc(Cl)cc2)c2c(N)ncnc21 | 1 | 3 | – | – | 1 (active) | 0 (inactive) | 0 (inactive) | 0 (inactive) | 1 (active) | 1 (active) | 0 (inactive) | 0 (inactive) | 1 (active) | 0 (inactive) | 0 (inactive) | 0 (inactive) | 0 (inactive) | 0 (inactive) | 0 (inactive) | – |
| Nc1ccc(N=Nc2ccccc2)c(N)n1 [phenazopyridine] | ≤ 0.3 | – | – | 3 | 1 (active) | 0 (inactive) | 1 (active) | 0 (inactive) | 0 (inactive) | 0 (inactive) | 0 (inactive) | 0 (inactive) | 0 (inactive) | 0 (inactive) | 0 (inactive) | 0 (inactive) | 1 (active) | 0 (inactive) | 0 (inactive) | 1 |
| COc1cc(OC)c2c(=O)[nH]c(-c3cc(C)c(OCCO)c(C)c3)nc2c1 [apabetalone] | 9 | 9 | – | – | 1 (active) | 0 (inactive) | 1 (active) | 0 (inactive) | 0 (inactive) | 1 (active) | 1 (active) | 1 (active) | 0 (inactive) | 0 (inactive) | 0 (inactive) | 0 (inactive) | 0 (inactive) | 1 (active) | 1 (active) | 9 |
| Nc1cc(N)c(N)cc1N [FAK Inhibitor 14] | 3 | – | 3 | 3 | 1 (active) | 0 (inactive) | 1 (active) | 0 (inactive) | 1 (active) | 0 (inactive) | 0 (inactive) | 0 (inactive) | 1 (active) | 1 (active) | 1 (active) | 1 (active) | 1 (active) | 1 (active) | 1 (active) | 9 |
| Cc1ccc(S(=O)(=O)c2ccc([N+](=O)[O-])o2)cc1 | 3 | 9 | 3 | 3 | 1 (active) | 0 (inactive) | 1 (active) | 0 (inactive) | 0 (inactive) | 1 (active) | 0 (inactive) | 1 (active) | 0 (inactive) | 1 (active) | 1 (active) | 1 (active) | 1 (active) | 1 (active) | 1 (active) | 3 |
| CCOC(=O)c1c2c3c(cccc3[nH]c1=O)C(=O)c1ccccc1-2 | 1 | – | – | – | 1 (active) | 0 (inactive) | 1 (active) | 0 (inactive) | 0 (inactive) | 0 (inactive) | 0 (inactive) | 0 (inactive) | 1 (active) | 0 (inactive) | 0 (inactive) | 0 (inactive) | 0 (inactive) | 0 (inactive) | 0 (inactive) | 1 |
| O=C(Nc1ccc(CN2CCOCC2)cc1)c1ccc(-c2cccc(Cl)c2)o1 | 9 | – | – | – | 1 (active) | 0 (inactive) | 0 (inactive) | 0 (inactive) | 1 (active) | 0 (inactive) | 0 (inactive) | 0 (inactive) | 0 (inactive) | 1 (active) | 0 (inactive) | 0 (inactive) | 0 (inactive) | 0 (inactive) | 0 (inactive) | – |
